Only some compounds are listed: those with a hit (about 19% of all), similar ones and a draw of the others.
Pf growth 48h = Primary qHTS for delayed death inhibitors of the malarial parasite plastid, 48 hour incubation; P. falciparum luciferase growth in erythrocytes, 48 h; Potency, µM (highest dose often 28.7 µM), without a hit: at the highest dose activity change, negative = inhibition, most hits filed as inhibitors; 310,000 compounds, 5.9% hits; AID 504832, 2011; note: potency is the fitted concentration of half-maximal effect; % is set by controls: 0 for no effect and ±100 for the full control effect
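Read-out is firefly luciferase luminescence from an integrated reporter in P. falciparum, so falling signal marks reduced parasite growth. Infected erythrocytes were at 2% hematocrit and 0.1% parasitemia (final) in Albumax-supplemented RPMI 1640.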
AMA1-RON2 inh = qHTS for Inhibitors of AMA1-RON; Towards Development of Antimalarial Drug Lead: Primary Screen; AlphaScreen AMA1-biotinylated RON2 peptide binding; Potency, µM (doses to about 58.2 µM), for the others: at the top dose activity change, negative = inhibition, usual class: inhibitors; 360,000 compounds, 0.2% hits;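 note: potency is the fitted concentration of half-maximal effect; 0% = vehicle wells and -100% = peptide control; nearly all actives have a fitted effect of over 45% in size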
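AMA1 (3D7) with his tag at 25 nM final met compounds first, then biotinylated RON2 peptide at 25 nM; detection used donor plus acceptor beads, 10 µg/mL apiece, read by AlphaScreen after 30 min at room temperature.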
SARS PLP yeast = qHTS of Yeast-based Assay for SARS-CoV PLP; Potency, µM (titrated, usually from 32.9 µM), inactives show at the highest dose activity, positive = growth rescue, actives largely listed as activators; S. cerevisiae expressing SARS-CoV PLpro, growth rescue; 330,000 compounds, 0.19% hits; calls by dose curve; note: potency is the fitted concentration of half-maximal effect; 0% is about no effect; nearly all actives have a fitted effect of over 55% in size
Pf growth 96h = Primary qHTS for delayed death inhibitors of the malarial parasite plastid, 96 hour incubation | P. falciparum luciferase reporter growth, 96 h | Potency, µM (titrated, usually from 28.7 µM), for inactives: at the top dose activity change, negative = inhibition, actives largely listed as inhibitors | 320,000 compounds, 6.9% hits | AID 504834, 2011; note: potency is the fitted concentration of half-maximal effect; % is set by controls: 0 for no effect and ±100 for the full control effect
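Cell-based qHTS: luciferase-tagged P. falciparum in erythrocytes (2% hematocrit, 0.05% parasitemia final) incubated with compounds for 96 hours, 37 C, 5% CO2; luciferase detection reagent then added and luminescence measured.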
Shiga toxin inh = A qHTS for Small Molecule Inhibitors of Shiga Toxin. Vero cells, Shiga toxin protein synthesis inhibition reporter. inhibition, % at 38.7 µM. 290,000 compounds, 9.2% hits. AID 2315, 2010; in the data active = inhibition mostly above about 28%, no sharp cut-off; inactive = mostly below about 43%; note: 0% is about no effect
CHX counter = Cycloheximide Counterscreen for Small Molecule Inhibitors of Shiga Toxin | 300,000 compounds, 12% hits | AID 2314, 2010 | cell reporter, cycloheximide protein synthesis inhibition counterscreen | max response, %; in the data active = max response mostly above about 13%, no sharp cut-off; inactive = mostly below about 14%; note: read at 38.3 µM for the half of the compounds with a filed dose; 0% is about no effect
* marks the source's active call; other numbers are inactive results; [ ] = dose if it differs, or a comment. Unless noted, calls come from the whole dose curve; as a rule, active = well fitted curve in the direction sought with a large enough effect; inconclusive = small, poorly fitted or top-dose-only effect, or another doubt; inactive = no such curve, though single readings can be large; an effect the other way counts as inactive or inconclusive.

For CC(Cc1ccccc1)NC(=O)c1cc([N+](=O)[O-])ccc1Cl (centres undefined) the results were Pf growth 48h inconclusive, AMA1-RON2 inh 1%, SARS PLP yeast 0%, Pf growth 96h inconclusive, Shiga toxin inh 10 and CHX counter 5.
`COc1cccc(C(=O)COC(=O)c2cccs2)c1` gave Pf growth 48h 33%, AMA1-RON2 inh -3%, SARS PLP yeast -2%, Pf growth 96h -13%, Shiga toxin inh 76* and CHX counter 38*.
For Clc1ccc2c(c1)CNc1c(ncnc1N1CCOCC1)O2 the results were Pf growth 48h inconclusive, AMA1-RON2 inh 0%, SARS PLP yeast -1%, Pf growth 96h inconclusive, Shiga toxin inh -14 and CHX counter 12*.
`CCn1c(O)c(C=NC2CCCC2)sc1=S` gave AMA1-RON2 inh -7%, SARS PLP yeast -5%, Pf growth 96h -19%, Shiga toxin inh 23 and CHX counter 34*.
For COC(=O)c1ccccc1OC(=O)c1cc2ccccc2oc1=O the results were Pf growth 48h 1%, AMA1-RON2 inh -6%, SARS PLP yeast 1%, Pf growth 96h 35%, Shiga toxin inh 52* and CHX counter 29*.
CC(C)(C)C(=O)Nc1ccc(C(=O)NNC(=O)Cc2ccccc2)cc1 was read as Pf growth 48h 21%, AMA1-RON2 inh 11%, SARS PLP yeast 7%, Pf growth 96h 2.9µM*, Shiga toxin inh 12 and CHX counter 15*.
Screening Cc1ccc(S(=O)(=O)N2CCCCC2CCNC(=O)C(=O)NCc2ccccc2)cc1 (centres undefined) returned Pf growth 48h inconclusive, AMA1-RON2 inh -11%, SARS PLP yeast 7% and Pf growth 96h inconclusive.
O=C(CCCN1Cc2ccccc2C1)c1ccc(F)cc1 was read as Pf growth 48h 20%, AMA1-RON2 inh 10%, SARS PLP yeast -5%, Pf growth 96h 5.2µM*, Shiga toxin inh -5 and CHX counter 22.
Screening CC(=O)Nc1cccc(-c2csc(C(O)c3ccccc3)n2)c1 (centres undefined) returned AMA1-RON2 inh 0%.
Screening O=C(Nc1ccccc1)c1ccc(S(=O)(=O)NCc2ccco2)cc1 returned Pf growth 48h -1%, AMA1-RON2 inh -3%, SARS PLP yeast 2%, Pf growth 96h 1%, Shiga toxin inh -7 and CHX counter -1.
Screening CCN(CCN1CCCC1)C(=O)c1cc(COc2ccccc2SC)on1 returned Pf growth 48h -19%, AMA1-RON2 inh -18%, SARS PLP yeast 2%, Pf growth 96h inconclusive, Shiga toxin inh -5 and CHX counter 11.
Cc1cccc(Nc2nc(-c3ccccc3)c(C(=O)Nc3cccnc3)s2)c1 was read as Pf growth 48h -18%, AMA1-RON2 inh 17%, SARS PLP yeast -4%, Pf growth 96h inconclusive, Shiga toxin inh 48* and CHX counter 33*.
For O=C1NC(=O)C(=Cc2ccc(N3CCOCC3)cc2)C(=O)N1 the results were Pf growth 48h inconclusive, AMA1-RON2 inh 5%, SARS PLP yeast 1%, Pf growth 96h 9%, Shiga toxin inh 48 and CHX counter -2.
`O=C(NCc1ccccc1)C1Cc2c(-c3ccc4c(c3)OCO4)ccnc2O1` (centres undefined) gave AMA1-RON2 inh -22%.
`c1ccc(-c2noc(-c3cccnc3)n2)cc1` gave Pf growth 48h 179%, AMA1-RON2 inh 1%, Pf growth 96h 12µM*, Shiga toxin inh 99* and CHX counter 33*.
Screening Cc1ccc(-n2ncc3c2CCCC3NC(=O)c2csnn2)cc1C (centres undefined) returned Pf growth 48h inconclusive, AMA1-RON2 inh 16%, SARS PLP yeast -3%, Pf growth 96h inconclusive, Shiga toxin inh 60* and CHX counter 19*.
`CCN=C1NN=C(c2cc(C)n(Cc3ccco3)c2C)CS1` gave Pf growth 48h -45%, AMA1-RON2 inh 48%, SARS PLP yeast 3%, Pf growth 96h -27%, Shiga toxin inh 138* and CHX counter 87*.
Screening O=C(Nc1nc2ccc(S(=O)(=O)N3CCCC3)cc2s1)c1cccs1 returned Pf growth 48h 8%, AMA1-RON2 inh 24%, SARS PLP yeast -1%, Pf growth 96h 29%, Shiga toxin inh -2 and CHX counter 2.
For CC(=O)C1=C(c2ccccc2)NC(=O)NC1c1cccs1 (centres undefined) the results were Pf growth 48h 28%, AMA1-RON2 inh 2%, SARS PLP yeast 2%, Pf growth 96h inconclusive, Shiga toxin inh 1 and CHX counter 1.
c1ccc2c(c1)Cn1c-2nc2ccccc21 was read as Pf growth 48h 176%, AMA1-RON2 inh 6%, SARS PLP yeast -24%, Pf growth 96h -17%, Shiga toxin inh 62* and CHX counter 32*.
Screening CC(=O)N(c1c(C)n(C)n(-c2ccccc2)c1=O)C1(C(=O)NC2CCCCC2)CCCCC1 returned Pf growth 48h -8%, AMA1-RON2 inh 4%, SARS PLP yeast -1%, Pf growth 96h inconclusive, Shiga toxin inh 11 and CHX counter -4.
For COc1ccc(CNC(=O)c2sc3nc4c(c(C(F)(F)F)c3c2N)CCC4)cc1 the results were Pf growth 48h -1%, SARS PLP yeast -11%, Pf growth 96h inconclusive, Shiga toxin inh 10 and CHX counter -2.
For O=C(Nc1cccc(Cl)c1N1CCCCC1)c1ccc(N2CCOCC2)c([N+](=O)[O-])c1 the results were Pf growth 48h -16%, AMA1-RON2 inh 18%, SARS PLP yeast -32%, Pf growth 96h 6.6µM*, Shiga toxin inh -7 and CHX counter -1.
For CSC(=CC(=O)c1ccc(F)cc1)SC the results were Pf growth 48h 45%, AMA1-RON2 inh -23%, SARS PLP yeast -3%, Pf growth 96h 40%, Shiga toxin inh 18 and CHX counter 26*.
For O=[N+]([O-])c1cccc(-c2nnc(SCc3cccnc3)o2)c1 the results were Pf growth 48h 22%, AMA1-RON2 inh -12%, SARS PLP yeast 1%, Pf growth 96h 9%, Shiga toxin inh 35 and CHX counter 13*.
For CC(C)(CO)CNC(=O)CCc1nnc(-c2ccc(-c3ccccc3)cc2)o1 the results were Pf growth 48h 0%, AMA1-RON2 inh 0%, SARS PLP yeast -1%, Pf growth 96h inconclusive, Shiga toxin inh 60* and CHX counter 25*.
`CC[C@@]12C(=O)N(c3ccc(C)cc3)C(=O)N1[C@H](c1ccc(OC)cc1)[C@@H]1C(=O)N(C(C)(C)C)C(=O)[C@@H]12` gave Pf growth 48h inconclusive, AMA1-RON2 inh -3%, SARS PLP yeast 5%, Pf growth 96h inconclusive, Shiga toxin inh 12 and CHX counter 10.
